Screening results deposited in PubChem BioAssay by National Center for Advancing Translational Sciences (NCATS).
The list is not random: actives were taken first. Their share in the collection is about 7.4%.
SNCA viab count: GF-AFC viability counterscreen for inhibitors of alpha-synuclein gene (SNCA) expression | HEK-293-SNCA-luc viability, GF-AFC fluorescence, 24 h | Potency, µM (series often up to 57.1 µM), hits mostly cytotoxic | 0.12% of 150,000 active | AID 1671193, 2021; note: nearly all actives have a fitted effect of over 30% in size
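Cytotoxicity counterscreen: after 24 h compound treatment of genome-edited SNCA-luciferase HEK-293 cells, live-cell protease substrate GF-AFC read by fluorescence after 30 min; activity scaled between DMSO (0%) and medium-only (-100%), curves Hill-fitted.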
3T3 cytotox: Cytotoxic Profiling in NIH 3T3 Cell Line of Diverse Libraries Using Quantitative High-Throughput Screening; 4.3% of 94,000 active; NIH 3T3 viability, CellTiter-Glo ATP luminescence, 48-72 h; AID 1345082, 2018; Potency, µM (top dose mostly 96.7 µM), most hits filed as inhibitors; note: nearly all actives have a fitted effect of over 55% in size
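First NIH 3T3 cells are plated at 400 cells/well; next compound is pinned in; then plates incubate 48 or 72 hr at 37 °C; finally CellTiter-Glo is added and luminescence read after 10 min.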
HEK cytotox: Cytotoxic Profiling in HEK 293 Cell Line of Diverse Libraries Using Quantitative High-Throughput Screening | 6.6% of 94,000 active | Potency, µM (series often up to 115 µM), usual class: inhibitors | AID 1345083, 2018 | HEK 293 viability, ATP luminescence (CellTiter-Glo), 48-72 h; note: nearly all actives have a fitted effect of over 60% in size
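HEK 293 cells at 250 cells/well were exposed to compounds by pintool transfer for 48 or 72 hr at 37 degree Celsius, 5% CO2. Viability was read as ATP-coupled luminescence with CellTiter-Glo after 10 min at room temperature.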
Luciferase inh: Firefly luciferase inhibition profiling of diverse chemical library using quantitative high-throughput screening; purified P. pyralis luciferase, luminescence, biochemical; Potency, µM (titrated, usually from 115 µM), hits mostly inhibitors; 2.5% of 76,000 active; AID 1347043, 2019; note: nearly all actives have a fitted effect of over 65% in size
Target sequence (P08659 whole entry, looked up): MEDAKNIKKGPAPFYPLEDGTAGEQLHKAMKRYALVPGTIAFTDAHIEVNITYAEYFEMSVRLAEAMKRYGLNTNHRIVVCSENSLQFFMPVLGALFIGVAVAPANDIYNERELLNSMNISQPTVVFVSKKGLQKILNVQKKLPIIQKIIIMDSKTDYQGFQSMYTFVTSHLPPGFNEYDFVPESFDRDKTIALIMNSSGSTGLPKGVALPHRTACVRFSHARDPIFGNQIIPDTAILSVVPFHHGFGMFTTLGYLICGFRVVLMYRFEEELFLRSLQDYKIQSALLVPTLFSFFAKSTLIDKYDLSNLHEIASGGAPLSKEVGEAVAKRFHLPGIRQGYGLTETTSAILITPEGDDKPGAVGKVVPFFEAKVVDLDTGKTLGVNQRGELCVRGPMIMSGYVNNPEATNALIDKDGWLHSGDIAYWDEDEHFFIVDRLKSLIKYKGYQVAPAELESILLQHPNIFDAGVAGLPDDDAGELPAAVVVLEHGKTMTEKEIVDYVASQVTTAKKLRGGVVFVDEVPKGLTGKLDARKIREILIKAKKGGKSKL
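Luminescence read by CCD imager after adding enzyme (10nM final) to wells holding compound, titrated in qHTS. Substrates 10uM each D-luciferin and ATP; buffer 50mM Tris acetate pH 7.5, 10mM Mg acetate, Tween-20, BSA.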
NPR1 antag: Natriuretic polypeptide receptor (hNpr1) antagonism - Primary qHTS; 1.6% of 76,000 active; HEK293 hNpr1 GloSensor cGMP, ANP-stimulated luminescence; Potency, µM (series often up to 46.3 µM), actives largely listed as inhibitors; Atrial natriuretic peptide receptor 1 (Homo sapiens), P16066; calls by dose curve; note: nearly all actives have a fitted effect of over 60% in size
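HEK293 cells stably expressing human Npr1 and cGMP GloSensor pGS-40F, loaded 2 h with 2% GloSensor reagent, given compound 30 min at room temperature. Luminescence read before and 20 min after 0.1 nM hNppA.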
SNCA expr inhib: Primary qHTS assay for inhibitors of alpha-synuclein gene (SNCA) expression; HEK-293 SNCA-luciferase knock-in, luminescence, 24 h; 0.17% of 140,000 active; AID 1671194, 2021; Potency, µM (titrated, usually from 57.2 µM), most hits filed as inhibitors; note: nearly all actives have a fitted effect of over 45% in size
Each line names hits and unclear results; the compound was inactive in the other large screens. Unless noted, calls come from the whole dose curve; as a rule, active = well fitted curve in the direction sought with a large enough effect; inconclusive = small, poorly fitted or top-dose-only effect, or another doubt; inactive = no such curve, though single readings can be large; an effect the other way counts as inactive or inconclusive.

COc1ccc(-c2noc([C@@H]3CCCN3C(=O)c3cc(C)cc(C)c3)n2)cc1OC	3T3 cytotox inconclusive, HEK cytotox 32µM
CC(=O)Nc1cccc(-c2ncc3c(n2)OCCN(CC2CC2)C3=O)c1	3T3 cytotox inconclusive, Luciferase inh 50µM
O=C(NCC1CN(CC2CC2)CC12CN(c1ccccc1)C2)c1ccccc1 (stereo unspecified)	3T3 cytotox 89.1µM, HEK cytotox inconclusive, SNCA expr inhib inconclusive
Cc1nnc2ccc(N3CCCC(NC(=O)Cc4ccc(F)cc4)C3)nn12 (stereo unspecified)	none (no result: SNCA viab count, Luciferase inh, NPR1 antag, SNCA expr inhib)
Clc1cc2c(NC3CCCC3)nnc(-c3ccncc3)c2cc1Cl	none (no result: 3T3 cytotox, HEK cytotox, Luciferase inh, NPR1 antag, SNCA expr inhib)
O=C(c1ccncc1)N1CCCC(CCc2ccc(F)cc2)C1 (stereo unspecified)	3T3 cytotox inconclusive, HEK cytotox 40µM, NPR1 antag inconclusive
CS(=O)(=O)N1CCC(OC2CCN(C(=O)Nc3ccc4c(c3)OCCO4)CC2)CC1	Luciferase inh 35.5µM
CCOc1cccc2c1OC[C@@H]1CN(CCC#N)C(=O)CCN(C(=O)c3cccs3)[C@H]21	3T3 cytotox inconclusive (no result: SNCA viab count, Luciferase inh, NPR1 antag, SNCA expr inhib)
O=C(c1ccc(C(F)(F)F)cc1)N1CCN(C(=O)c2nc3cccnc3n(CCc3ccccc3)c2=O)CC1	3T3 cytotox inconclusive, HEK cytotox 44.7µM (no result: Luciferase inh, NPR1 antag)
CCOc1ccccc1C(=O)N1CCC2(CC1)NC(=O)N(c1ccccc1)N2	3T3 cytotox inconclusive, HEK cytotox inconclusive
CCC1Oc2ccc(NC(=O)Cc3ccc(OC)cc3)cc2CN(Cc2ccc3c(c2)OCO3)C1=O (stereo unspecified)	3T3 cytotox inconclusive, HEK cytotox 22µM, SNCA expr inhib inconclusive
COc1ccc(-c2cn(C)c(=O)n3cc(COc4ccc(C(=O)O)cc4)nc23)c(C)c1	3T3 cytotox inconclusive, HEK cytotox inconclusive, SNCA expr inhib inconclusive
CC(C)C[C@@H]1N[C@H](C(=O)NCC2CC2)Cc2cn(Cc3ccncc3)c3cccc1c23	SNCA viab count inconclusive, 3T3 cytotox inconclusive, HEK cytotox 35.5µM, SNCA expr inhib inconclusive
Cn1ccc2c(C(=O)NCCc3cnc[nH]3)nc(-c3cccnc3)cc21	3T3 cytotox 44.7µM
COc1ccnc(N2CCC(CO)(Cc3ccccc3C(F)(F)F)CC2)n1	3T3 cytotox inconclusive, HEK cytotox inconclusive
O=C(NC1CCCC1)c1ccc2nnc(C3CCOCC3)n2c1	none (no result: SNCA viab count, Luciferase inh, NPR1 antag, SNCA expr inhib)
CCN1c2cc(C(=O)Nc3ccc(OC)c(F)c3)ccc2C(=O)N2CCCCCC21 (stereo unspecified)	3T3 cytotox inconclusive, HEK cytotox inconclusive
COc1ccc(-c2ccc(C(=O)NC3CCCCC3)c(Cl)c2)nn1	HEK cytotox inconclusive (no result: SNCA viab count, Luciferase inh, NPR1 antag, SNCA expr inhib)
O=C(c1nc2cccnc2n(C2CC2)c1=O)N1CCN([S+](=O)([O-])c2cccs2)CC1	none (no result: Luciferase inh, NPR1 antag)
O=C(NCC1CN(CC2CC2)CC12CN(c1ccccc1)C2)Nc1ccccc1 (stereo unspecified)	3T3 cytotox 100µM, HEK cytotox inconclusive, SNCA expr inhib inconclusive
COc1ccc(-c2ccc(C(=O)NCc3ccccn3)cc2)nn1	none (no result: SNCA viab count, Luciferase inh, NPR1 antag, SNCA expr inhib)
Cc1ccc(Nc2ccnc(N3CCC(C(=O)N4CCC(Cc5ccccc5)CC4)CC3)n2)cc1	3T3 cytotox inconclusive, HEK cytotox 35.5µM (no result: Luciferase inh, NPR1 antag)
COc1ccccc1-c1cccc(CN2CCC(NC(=O)Cc3ccc(C(F)(F)F)cc3)CC2)c1	3T3 cytotox 11µM, HEK cytotox 11µM (no result: Luciferase inh, NPR1 antag)
O=C(CC1CCCCN(Cc2ccccc2)C1=O)N1CCc2ccccc2C1 (stereo unspecified)	3T3 cytotox inconclusive, HEK cytotox 45µM
CC1=C(C(=O)OC(C)C)C(c2ccccc2Cl)CC(=O)N1Cc1cc(F)cc(F)c1 (stereo unspecified)	3T3 cytotox inconclusive, HEK cytotox inconclusive
O=C(C1CCCN1[S+](=O)([O-])c1cccc(C(F)(F)F)c1)N1CCC(N2CCOCC2=O)CC1 (stereo unspecified)	none (no result: Luciferase inh, NPR1 antag)
